Data on 8 compounds can be found in PubChem BioAssay (EPA / NIEHS).

The source made the active and inactive calls. Rule for the calls: active = hit-call score of the fitted dose curve at least 0.9, where 1 is the maximum; inactive = score below 0.9.

The nature of experiment [1]: APR_HepG2_NuclearSize_24hr: Apredica 24-hour HepG2 Assay for Nuclear Size (AID 2282907). To be noted: high-content imaging, actives raise or lower the signal. The procedure, abridged: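 Compounds in DMSO (final 0.5%) were added to human HepG2 hepatoma cells at ten concentrations up to 200 uM for 24 hr. Fixed nuclei were stained with Hoechst 33342, and nuclear diameter was quantified from automated images.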

The nature of experiment [2]: APR_HepG2_CellLoss_24hr: Apredica 24-hour HepG2 Assay for Cell Loss (AID 2282908).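 For AC50: fit in both directions so a hit may be cell loss or gain.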 The conditions noted are these: high-content imaging. The procedure, abridged: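 Cell number is quantified by fluorescence imaging of Hoechst 33342-stained nuclei following dosing at 0.39–200 uM in 0.5% DMSO. Curves are fitted in both directions from the DMSO baseline.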
The nature of experiment [3]: APR_HepG2_MitoticArrest_24hr: Apredica 24-hour HepG2 Assay for Mitotic Arrest (AID 2282910). To be noted: high-content imaging, actives raise or lower the signal. The procedure, abridged: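 Compounds are dosed onto HepG2 cells across ten concentrations up to 200 uM for 24 hr. Cells are then fixed in 3.7% formaldehyde, permeabilised, and labelled for phospho-histone H3 and nuclei; images are scored by cell cycle analysis and fitted bidirectionally relative to DMSO.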

Experiment [4] is described as follows: APR_HepG2_MitoMembPot_24hr: Apredica 24-hour HepG2 Assay for Mitochondrial Membrane Potential (AID 2282911). To be noted: imaging, actives raise or lower the signal. Summed up: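 Mitochondrial membrane potential imaged via MitoTracker Red CMXRos (250 nM, 30 min pre-fixation) in fixed HepG2 cells with Hoechst nuclear identification. Ten concentrations 0.39–200 uM, 24 h treatment, 0.5% DMSO; CCCP as positive control.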

Experiment [5] can be described thus: APR_HepG2_MitoMass_24hr: Apredica 24-hour HepG2 Assay for Mitochondrial Mass (AID 2282912). The conditions noted are these: high-content imaging, actives raise or lower the signal. Summed up:
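The liver line HepG2 was dosed in duplicate across a 0.39–200 uM series, with final DMSO held at 0.5% v/v, and harvested at 24 hr. High-content imaging measured mitochondrial dye staining.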

The nature of experiment [6]: APR_HepG2_CellLoss_72hr: Apredica 72-hour HepG2 Assay for Cell Loss (AID 2282915). To be noted: high-content imaging. The procedure, abridged: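 Cell number comes from Hoechst 33342-labelled nuclei, imaged at 20x after 3.7% formaldehyde fixation. Dosing was 0.39–200 uM, ten concentrations in duplicate, 0.5% DMSO final, for 72 h. Bidirectional fit relative to DMSO baseline.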

Experiment [7] in a line: APR_HepG2_P-H2AX_72hr: Apredica 72-hour HepG2 Assay for H2AX Phosphorylation (AID 2282916).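 Note: phospho-histone H2A.x immunostain intensity per cell marking DNA damage.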 The conditions noted are these: imaging, actives raise or lower the signal. The procedure, abridged: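 Following 72 hr treatment with 0.39–200 uM compound, HepG2 cells were formaldehyde-fixed, permeabilized and stained for phospho-H2A.x; signal was measured by high-content imaging and fitted bidirectionally against DMSO controls.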

A short description of experiment [8]: APR_HepG2_MitoMembPot_72hr: Apredica 72-hour HepG2 Assay for Mitochondrial Membrane Potential (AID 2282917). To be noted: imaging, actives raise or lower the signal. The procedure, abridged:
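Membrane potential read by MitoTracker Red CMXRos (250 nM, 30 min, pre-fixation) fluorescence imaging of HepG2 after 72 hr exposure. Ten concentrations, 0.39–200 uM, duplicate wells, 0.5% DMSO; fitted in both directions against DMSO baseline.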

A short description of experiment [9]: APR_HepG2_MitoticArrest_72hr: Apredica 72-hour HepG2 Assay for Mitotic Arrest (AID 2282918). To be noted: high-content imaging, actives raise or lower the signal. The procedure, abridged:
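High-content imaging of fixed human HepG2 cells after 72 h compound exposure (0.39–200 uM, duplicates, 0.5% DMSO); mitotic arrest scored from phospho-histone H3 and nuclear Hoechst staining relative to DMSO.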

Experiment [10] in a line: APR_HepG2_MicrotubuleCSK_72hr: Apredica 72-hour HepG2 Assay for Microtubule CSK Stabilty (AID 2282919). To be noted: HepG2 microtubule cytoskeleton, high-content imaging, actives raise or lower the signal. Summed up:
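Read-out is tubulin fluorescence intensity from high-content imaging of HepG2 cells, with nuclei identified by Hoechst 33342. Treatment lasts 72 h at 0.39–200 uM, and curves are fitted bidirectionally against the DMSO negative control.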

Experiment [11] is described as follows: APR_HepG2_P-H2AX_24hr: Apredica 24-hour HepG2 Assay for H2AX Phosphorylation (AID 2282920). To be noted: high-content imaging, actives raise or lower the signal. Summed up:
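High-content imaging of phospho-histone H2A.x immunofluorescence, nuclei counterstained with Hoechst 33342, in fixed HepG2 cells. Compounds ran 0.39–200 uM in duplicate for 24 h, final DMSO 0.5%. Signal change fitted both directions against DMSO.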

The nature of experiment [12]: APR_HepG2_StressKinase_72hr: Apredica 72-hour HepG2 Assay for Stress Kinase (AID 2282921). The conditions noted are these: HepG2 stress kinase (phospho-c-Jun) imaging, actives raise or lower the signal. The procedure, abridged:
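Fluorescence intensity of Cy3-tagged anti-phospho-c-Jun antibody, quantified per cell from Hoechst-defined nuclei across six images per well, served as the read-out following 72 h exposure (0.39–200 uM, 0.5% v/v DMSO).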

Experiment [13] in a line: APR_HepG2_StressKinase_24hr: Apredica 24-hour HepG2 Assay for Stress Kinase (AID 2282922). To be noted: HepG2 stress kinase (phospho-c-Jun) imaging, actives raise or lower the signal. Summed up:
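HepG2, 24 hr dosing, 0.39–200 uM in duplicate, 0.5% DMSO; formaldehyde fix (3.7%), 0.5% Triton X-100; anti-phospho-c-Jun + Cy3 secondary, Hoechst counterstain; ArrayScan imaging; bidirectional curve fit vs DMSO baseline.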

Experiment [14] can be described thus: APR_HepG2_MitoMass_72hr: Apredica 72-hour HepG2 Assay for Mitochondrial Mass (AID 2282924).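 Note: MitoTracker Red CMXRos stain intensity per cell imaged as mitochondrial mass.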 The conditions noted are these: high-content imaging, actives raise or lower the signal. The procedure, abridged: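 HepG2, 72 hr cmpd, 10 conc 0.39–200 uM in dup, DMSO 0.5% v/v. MitoTracker Red CMXRos 250 nM 30 min pre-fix; formaldehyde 3.7% fix 30 min RT. HCS imaging, gain/loss fit vs DMSO.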

A short description of experiment [15]: APR_HepG2_NuclearSize_72hr: Apredica 72-hour HepG2 Assay for Nuclear Size (AID 2282925). The conditions noted are these: high-content imaging, actives raise or lower the signal. The procedure, abridged: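 HepG2; cpd 0.39–200 uM, 10 conc, duplicate; 72 h; DMSO 0.5% v/v; fix 3.7% formaldehyde 30 min RT; Triton permeabilization; Hoechst 2 ug/mL; HCS imaging 20x; nuclear diameter; gain/loss fit vs DMSO.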

Experiment [16] is described as follows: APR_HepG2_p53Act_24hr: Apredica 24-hour HepG2 Assay for p53 Activation (AID 2282913).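 Note: p53 protein immunofluorescence averaged per cell in HepG2 with Hoechst nuclei.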 To be noted: high-content imaging, actives raise or lower the signal. Summed up:
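Fluorescence imaging of formaldehyde-fixed HepG2 cells labelled for p53 and with Hoechst, 24 h after dosing (0.39–200 uM, duplicate wells, 0.5% v/v DMSO). Signal fitted in both directions relative to DMSO.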

Experiment [17] is described as follows: APR_HepG2_p53Act_72hr: Apredica 72-hour HepG2 Assay for p53 Activation (AID 2282923).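 Note: average cellular p53 protein immunofluorescence intensity in HepG2 cells.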 To be noted: high-content imaging, actives raise or lower the signal. The procedure, abridged:
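HepG2 monolayers receive test compounds in duplicate at ten concentrations (0.39 through 200 uM) for 72 hr. They are then formaldehyde-fixed, antibody-labelled for p53, Hoechst-stained and imaged, with activity fitted bidirectionally versus DMSO.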

A short description of experiment [18]: APR_HepG2_CellCycleArrest_72hr: Apredica 72-hour HepG2 Assay for Cell Cycle Arrest (AID 2282914). The conditions noted are these: high-content imaging, actives raise or lower the signal. Summed up:
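Read-out: nuclear DNA content from Hoechst 33342 high-content imaging (20x, six fields/well) after 3.7% formaldehyde fixation, fitted bidirectionally against DMSO. Treatment was 72 h in HepG2, ten concentrations 0.39–200 uM, duplicate, 0.5% DMSO.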

Broadly, the AC50 is the midpoint of the concentration-response curve, whichever way the signal moves. As for `CCOC(=O)C(C)Oc1ccc(Oc2cnc3cc(Cl)ccc3n2)cc1` (configuration not stated), the call in [1], in experiment [3], in experiment [4], in experiment [5], in experiment [7] and in experiment [9] was inactive. Further, the outcome in experiment [11], in experiment [12], in experiment [13], in [14] and in experiment [15] was inactive. Also, the half-maximal activity concentration (AC50) is 58.5 µM (active) in experiment [2], 80.6 µM (active) in experiment [6], 13.6 µM (active) in experiment [8] and 95.1 µM (active) in experiment [10].

Regarding `CCC(O)=C1C(=O)CC(C(=O)O)CC1=O` (configuration not stated), the outcome in experiment [1], in experiment [2], in experiment [3], in experiment [4], in experiment [5] and in [16] was inactive. Moreover, the outcome in [6], in [7], in experiment [8], in experiment [9], in [10] and in experiment [11] was inactive. Further, the result in experiment [12], in experiment [14] and in [15] was inactive.

As to `CC(C)CCCCCCc1ccc(O)cc1`, the compound was classed as inactive in experiment [1], in experiment [16], in [8], in [12] and in experiment [15]. Moreover, the AC50 in [2] was 26.8 µM (active); in experiment [3], 26.3 µM (active); in [4], 115 µM (active); in experiment [5] it was 34.5 µM (active); in experiment [6] it was 28.8 µM (active); in experiment [7], 30.1 µM (active). In addition, the AC50 is 30.9 µM (active) in experiment [9], 62.1 µM (active) in [10] and 100 µM (active) in experiment [11].

As to `COC(=O)CSc1cc(N=c2sc(=O)n3n2CCCC3)c(F)cc1Cl`, the outcome in [1], in experiment [3], in experiment [4], in experiment [5], in experiment [16] and in experiment [7] was inactive. For the same compound, the result in experiment [8], in [9], in experiment [10], in experiment [11], in experiment [12] and in experiment [17] was inactive. In addition, in experiment [15], the outcome was inactive. For the same compound, the results for the concentration at half-maximal activity (AC50) in experiment [2] and in experiment [6] were 103 µM (active) and 98.9 µM (active), respectively.

In the case of `CCNc1nc(N)nc(Cl)n1`, the call in [1], in experiment [2], in experiment [3], in experiment [4], in experiment [5] and in experiment [16] was inactive. Further, the call in [6], in [7], in experiment [8], in [9], in [10] and in experiment [11] was inactive. Further, the result in [12] and in experiment [15] was inactive.

For `COC(=O)c1ccccc1C(=O)O`, the compound was called inactive in [1], in experiment [2], in [3], in [4], in experiment [5] and in [16]. In addition, the result in experiment [18], in experiment [6], in experiment [7], in experiment [8], in [9] and in experiment [10] was inactive. The compound was classed as inactive in [11], in experiment [12] and in experiment [15].

As to `CC1(C)C(C=C(Cl)Cl)C1C(=O)OCc1cccc(Oc2ccccc2)c1` (configuration not stated), the call in [1], in experiment [2], in [3], in experiment [5], in experiment [16] and in [7] was inactive. In addition, the call in experiment [8], in [9], in experiment [11], in experiment [12] and in experiment [15] was inactive. For the same compound, the AC50 in [4] is 100 µM (active); in experiment [6], 62.3 µM (active); in experiment [10] it was 100 µM (active).

As for `CCOC(=O)NCCOc1ccc(Oc2ccccc2)cc1`, the outcome in experiment [1], in [2], in experiment [3], in experiment [5], in experiment [16] and in [7] was inactive. Besides, the call in experiment [9], in experiment [11], in [12], in experiment [14] and in experiment [15] was inactive. For the same compound, the concentration at half-maximal activity (AC50) in [4] was 56.2 µM (active); in [6], 52.8 µM (active); in experiment [8], 78.2 µM (active); in experiment [10], 79.4 µM (active).
